According to PubChem BioAssay AID1851 (National Center for Advancing Translational Sciences (NCATS), 2009):
In all, about 16,000 compounds went through this assay and about 5,800 (36%) were called active. Roughly 23% stayed inconclusive and do not appear here. The list shows a part of the results. Unmarked numbers belong to inactive results. Calls follow the shape of the dose curve; as a rule, active = well fitted curve in the direction sought with a large enough effect; inconclusive = small, poorly fitted or top-dose-only effect, or effect the other way; inactive = no such curve, though single readings can be large or run the other way.

The compounds below were run against Cytochrome P450 2C19 (Homo sapiens) (UniProt P33261) (assay: Cytochrome panel assay with activity outcomes). Details: recombinant CYP, pro-luciferin dealkylation, luminescence, p450-cyp2c19; series mostly up to 57.1 µM; activity, negative = inhibition: at the top concentration.
% is scaled to controls: 0 for no effect and ±100 for the full control effect.

Chain of Cytochrome P450 2C19 (Homo sapiens) (P33261 whole entry, looked up): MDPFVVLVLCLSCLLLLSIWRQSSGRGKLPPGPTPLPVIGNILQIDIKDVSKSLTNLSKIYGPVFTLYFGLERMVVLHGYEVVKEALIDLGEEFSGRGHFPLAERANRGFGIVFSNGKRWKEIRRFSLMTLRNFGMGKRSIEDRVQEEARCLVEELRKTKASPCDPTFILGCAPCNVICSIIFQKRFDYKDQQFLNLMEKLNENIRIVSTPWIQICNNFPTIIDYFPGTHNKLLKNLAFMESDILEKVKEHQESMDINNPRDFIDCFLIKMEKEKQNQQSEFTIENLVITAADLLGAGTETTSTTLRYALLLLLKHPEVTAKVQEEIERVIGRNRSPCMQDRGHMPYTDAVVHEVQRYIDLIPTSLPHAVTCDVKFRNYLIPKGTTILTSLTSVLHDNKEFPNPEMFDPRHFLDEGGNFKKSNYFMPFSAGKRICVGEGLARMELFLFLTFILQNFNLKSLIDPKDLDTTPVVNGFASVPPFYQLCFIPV

Row | Structure (SMILES) | activity, negative = inhibition | AC50
1 | COCCn1c(=O)c(-c2ccccc2)nc2cnc(Oc3ccccc3)nc21 | -68.1% | –
2 | Cc1ccc(OCC(=O)Nc2ccccc2-c2ccccc2)cc1 | – | 3.55 µM (active)
3 | C[C@@H](C(=O)Nc1ccc2ccccc2c1)[C@H]1C[C@]1(C)[C@H](NC(=O)OCc1ccccc1)c1ccccc1 | – | 1 µM (active)
4 | Cc1nc2ccccn2c1C(=O)CSc1ccccc1Cl | – | 2.82 µM (active)
5 | CCOC(=O)c1ccc(OC(=O)CCCCCN=C(N)N)cc1 | – | inactive
6 | CCOC(=O)COc1c(OC)cc(Cl)cc1C1Nc2ccccc2C(=O)N1c1cccc(C)c1 (centres undefined) | – | 1.41 µM (active)
7 | Cc1ccc(C)n1N1C(=O)/C(=C\c2ccc(Cl)cc2)SC1=S | – | 7.94 µM (active)
8 | CC[N+](CC)(CC(=O)Nc1c(C)cccc1C)Cc1ccccc1 | -31% [at 25.6 µM] | –
9 | C#C[C@H](N)CCC(=O)O | 75.3% | –
10 | COc1cc(OC)cc(C(=O)NC(=S)NCCc2ccccc2)c1 | – | 2.51 µM (active)
11 | Cc1ccc(N=C/C(C(=O)C(F)(F)F)=C(\O)c2cccs2)cc1 | – | 3.16 µM (active)
12 | Cc1c(N(C)C)c(=O)n(-c2ccccc2)n1C | -8.86% [at 25.6 µM] | –
13 | COc1ccc(NC(=O)N2CC3(CCN(S(=O)(=O)c4ccccc4)CC3)C2)cc1 | -20.5% | –
14 | O=C1CSC2(CCN(CCCN3c4ccccc4Sc4ccc(Cl)cc43)CC2)N1 | -35% [at 11.4 µM] | –
15 | CCN1C/C(=C\c2cccc(C)c2)c2nc3ccccc3c(C(=O)O)c2C1 | -22.5% | –
16 | CCOc1ccc(N/N=C(/C#N)C(N)=O)cc1 | – | 4.47 µM (active)
17 | O=C(c1ccco1)N1CCC2(CCCN(c3ccccc3)C2)CC1 | -4.32% | –
18 | N#Cc1cccc(C(c2nnnn2C2CCCC2)N2CCCCCC2)c1 (centres undefined) | – | 5.62 µM (active)
19 | CO[C@@H]1COC(=O)CC=C[C@@H](C)[C@@H]2C=C[C@@H](O)[C@@H](COC(=O)C/C=C\[C@H]1C)O2 | -8% [at 11.4 µM] | –
20 | CC(=O)NCCNc1cc(-c2ccccc2C(F)(F)F)ncn1 | 26.9% | –

Row | Structure (SMILES) | activity, negative = inhibition | AC50
21 | O=C(c1ccco1)N1CCC[C@@]2(CCN(C(c3ccccc3)c3ccccc3)C2)C1 | -43.7% | –
22 | C/C(=N\NC(=O)Cc1ccc(Cl)cc1)c1ccccn1 | – | 5.01 µM (active)
23 | Cc1ccccc1-c1cncnc1NCc1cccs1 | – | 0.794 µM (active)
24 | O=C(N/N=C/c1cccnc1)c1ccc([N+](=O)[O-])cc1 | -8.35% | –
25 | Cc1ccc2nc(NC(=O)COC(=O)c3ccc(Br)o3)sc2c1 | – | 8.91 µM (active)
26 | Cn1c(CCNC(=O)c2ccccc2Cl)n[nH]c1=S | 22.3% | –
27 | COc1cccc(C2C3(C#N)C(N)=NC(OC)(OC)C23C#N)c1 (centres undefined) | – | 4.47 µM (active)
28 | C=CCOc1cccc(CNn2cn[nH]c2=S)c1 | – | 7.94 µM (active)
29 | CC(=O)N[C@H](Cc1ccc(O)cc1)C(=O)O | -9.65% [at 11.4 µM] | –
30 | COCCNC(=O)c1cc2c3ccccc3n(C)c2s1 | – | 11.2 µM (active)
31 | CC(=O)N(C[C@@H](C)C(=O)O)c1c(I)cc(I)c(N)c1I | -29.6% [at 25.6 µM] | –
32 | CCOC(=S)SCC(=O)O | 38.2% [at 11.4 µM] | –
33 | Cc1ccc(CNC(=O)CCc2c(C)nc3ncnn3c2C)cc1 | -21.9% | –
34 | CC1=C(C(=O)Nc2ccccc2)C(c2ccco2)NC(=S)N1 (centres undefined) | – | 35.5 µM (active)
35 | O=C(CSc1ccc(Cl)cc1)Nc1cccc(-c2nc3ncccc3o2)c1 | – | 8.91 µM (active)
36 | COCCn1c(=O)c(-c2ccc(F)cc2)nc2cncnc21 | -31.8% | –
37 | COc1ccc(OC)c(NC(=O)[C@H]2CC=CC[C@H]2C(=O)O)c1 | -9.87% | –
38 | COc1ccc2cc3[n+](cc2c1OC)CCc1cc2c(cc1-3)OCO2 | -19.4% [at 25.6 µM] | –
39 | c1ccc(Oc2cc(-c3ccccc3)ncn2)cc1 | – | 2.51 µM (active)
40 | Cc1nc(SC(C(=O)c2ccccc2)c2ccccc2)n[nH]1 (centres undefined) | – | 2.51 µM (active)

Row | Structure (SMILES) | activity, negative = inhibition | AC50
41 | Cc1c(C(=O)O)nc(/C=C\C(=O)O)[nH]c1=O | 18.2% [at 11.4 µM] | –
42 | COc1ccc(CCC(C)Nc2cccc(F)c2)cc1 (centres undefined) | – | 0.891 µM (active)
43 | CCOc1ccc(NC(=O)N(C2CCCCC2)C(C)c2ccncc2)cc1 (centres undefined) | – | 7.08 µM (active)
44 | CS(=O)(=O)N1CCC[C@@]2(CCN(c3ccccn3)C2)C1 | -1% | –
45 | CCOC(=O)CCN1C(=O)[C@H]2[C@H]3[C@H](O)[C@H](O)C/C(=N/OC/C=C(\C)CCC=C(C)C)[C@H]3CC[C@@H]2C1=O | 12.1% [at 11.4 µM] | –
46 | FC(F)(F)c1ccccc1-c1cc(NCc2cccnc2)ncn1 | – | 10 µM (active)
47 | O=C(Nc1ccccc1)N1CC2(CCN(C(=O)c3ccco3)CC2)C1 | 10.4% | –
48 | CN(C)c1ccc(/C=N\NC(=O)c2cnc3ccccc3c2)cc1 | 21.3% [at 11.4 µM] | –
49 | CC(=O)NCCNc1ccnc(-c2ccccc2C)n1 | -6.01% | –
50 | O=C(Nc1nnc(CCS(=O)(=O)c2ccc(Br)cc2)s1)c1ccc([N+](=O)[O-])cc1 | – | inactive
51 | Fc1ccc(SCCc2ccncc2)cc1 | – | 0.447 µM (active)
52 | CN(C)CCn1c(C(=O)O)cc2ccccc21 | 31.4% | –
53 | Cn1c2c(c(=O)n(C)c1=O)CN(CCN1CCNCC1)CN2 | 10.8% | –
54 | COc1ccccc1-c1cc(NCc2ccccc2)ncn1 | – | 7.94 µM (active)
55 | c1ccc2c(c1)oc1c(NCCCn3ccnc3)ncnc12 | – | 3.55 µM (active)
56 | COC(=O)c1ccc(NC(=O)c2ccccc2)o1 | -23.3% | –
57 | C[C@]12CC[C@H]3c4ccc(O)cc4CC[C@@H]3[C@H]1C/C(=N/O)[C@H]2O | 27.1% [at 11.4 µM] | –
58 | CCNc1ncc2nc(-c3ccc(F)cc3)c(=O)n(CCC#N)c2n1 | -4.86% | –
59 | Cc1cccc(NC(=S)NC(=O)CCc2ccccc2)c1 | – | 5.62 µM (active)
